The record followed here is PubChem BioAssay (EPA / NIEHS).

Structures are written as SMILES. The source made the active and inactive calls. How the source made its calls: active means hit-call score of the fitted dose curve at least 0.9, where 1 is the maximum; inactive means score below 0.9.

The test in a line: CCTE_Mundy_HCI_Cortical_NOG_BPCount: CCTE's Neurite Outgrowth Assay in rat cortical cells for Branch Point Count, Mundy Lab (AID 2284237).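 On AC50: branch points counted about two days after chemical exposure.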 As to the method:
CCTE_Mundy_HCI_Cortical_NOG is a multiplexed, cell-based-readout assay that uses rat primary cortical cells with measurements taken at 50.33 hours after chemical dosing in a microplate: 96-well plate.CCTE_Mundy_HCI_Cortical_NOG_BPCount is one of four components of the CCTE_Mundy_HCI_Cortical_NOG assay. It measures neurite outgrowth related to the number of branch points using High Content Imaging of fluorescently labelled markers.[…] Using a type of morphology reporter, loss -of-signal activity can be used to understand developmental effects.
Exposure starts 2 hours post-plating by adding 10 ul of the working solution to 90 ul of media in the wells for a 1/10 dilution. Forty-eight hours after chemical treatment cells are fixed by direct addition of 100 ul of warm (37C) Dulbecco's phosphate buffered saline (DPBS) fixative solution containing 8% paraformaldehyde, 8% sucrose, and 0.1% of 3 mg/ml Hoechst 33342 into each well. Primary antibodies are prepared by dilution in Immunocytochemical Staining Buffer (ISB), 10X Dulbecco's PBS, 0.1% Saponin, 5% Bovine Serum Albumin, 0.5% NaN3 (Sodium Azide) and betaIII-tubulin (rabbit anti-betaIII-tubulin, 1:800) followed by Alexa Fluor-488 secondary (1:500) to label neuronal cell bodies and neurites. A Cellomics ArrayScan VTi HCS Reader is used for automated image acquisition and analysis of neurite outgrowth.
For the compound `COP(=O)(OC)SCN1C(=O)c2ccccc2C1=O`, the compound was called inactive. Same read-out and setting: the value for `CC1(C)[C@@H](C=C(Cl)Cl)[C@@H]1C(=O)O[C@@H](C#N)c1ccc(F)c(Oc2ccccc2)c1` was “inactive”. Take `CC(=O)[O-].[Tl+]`: the AC50 was 50 µM (active). Take `CCOP(=S)(OCC)SCS(=O)C(C)(C)C` (centres undefined): the compound was classed as inactive. As for `O=[As]O`, the AC50 was 2.61 µM (active). For `CC1(C)[C@H](C=C(Cl)Cl)[C@@H]1C(=O)O[C@@H](C#N)c1cccc(Oc2ccccc2)c1`, the compound was called inactive.

As for `CCOP(=O)(Oc1cnc(C(C)(C)C)nc1)OC(C)C` (centres undefined), the call was inactive.

For `[CH3][Hg][Cl]`, the AC50 was 0.244 µM (active). The same measure, in the same setting: in the case of `CCC[CH2][Sn]([CH2]CCC)([CH2]CCC)[O][Sn]([CH2]CCC)([CH2]CCC)[CH2]CCC` it was 0.0277 µM (active); in that of `Cc1ccc(OP(=O)(Oc2ccc(C)cc2)Oc2ccc(C)cc2)cc1` (tested in a mixture with another compound), 20.2 µM (active). `CCOP(=O)(OCC)OC(Cl)C(Cl)(Cl)Cl` (centres undefined): the compound was classed as inactive. Take `[Cd+2].[Cl-].[Cl-]`: the concentration at half-maximal activity (AC50) was 18.9 µM (active). Still for that read-out and setting: the value for `Brc1ccc(Oc2ccc(Br)cc2Br)c(Br)c1` was 25.6 µM (active). For the compound `C[C@H](N)Cc1ccccc1`, the compound was classed as inactive. Turning to `CCOP(=O)(OCC)SCSC(C)(C)C`, the half-maximal activity concentration (AC50) was 62.1 µM (active). The same measure, in the same setting: the value for `Cn1nc(C(F)(F)F)c(CS(=O)(=O)C2=NOC(C)(C)C2)c1OC(F)F` was 77.1 µM (active). Turning to `C=CCN1CC[C@]23c4c5ccc(O)c4O[C@H]2C(=O)CC[C@@]3(O)[C@H]1C5`, the compound was called inactive. With `CC1(C)C(C=C(Cl)c2ccc(Cl)cc2)C1C(=O)OC(C#N)c1ccc(F)c(Oc2ccccc2)c1` (centres undefined), the half-maximal activity concentration (AC50) was 23.5 µM (active). The same measure, in the same setting: in the case of `C[n+]1ccc(-c2cc[n+](C)cc2)cc1` it was 50 µM (active). Same read-out and setting: the value for `CCOP(=O)(OCC)SCSCC` was 84.1 µM (active). On to `CNC(=N[N+](=O)[O-])NCC1CCOC1` (centres undefined), for which the outcome was inactive. Still for that read-out and setting: in the case of `C#CCN(C)[C@H](C)Cc1ccccc1` it was “inactive”.

On to `CC1(C)C(C=C(Cl)Cl)C1C(=O)O[C@H](C#N)c1cccc(Oc2ccccc2)c1` (some centres undefined), for which the half-maximal activity concentration (AC50) was 80 µM (active). The same measure, in the same setting: the value for `CC1(C)[C@H](C=C(Cl)Cl)[C@H]1C(=O)OCc1c(F)c(F)cc(F)c1F` was 81.1 µM (active).

In general, AC50 refers to the midpoint of the concentration-response curve, whichever way the signal moves.
